# According to the supplement of paper PMC9135407:
# About 620 (11%) of roughly 5,800 compounds showed activity. The full list was thinned out, with actives kept by preference. Unmarked numbers belong to inactive results.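 How the source made its calls: active = score above a cut-off or among the top three wells of a plate; in these data no inactive exceeds 0.85.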
# System: primary human hepatic stellate cells (donor 1)
# Assay: scaled lipid accumulation score (0 = DMSO-like, 1 = nortriptyline-like); higher = stronger HSC inactivation (lipid re-accumulation), active = hit call of the paper
# Settings: 48 h
# [1] = library stock concentration: 10 mM
# [2] = library stock concentration: 3.33 mM
# [3] = library stock concentration: 1 mM
# [4] = library stock concentration: 400 uM
# [5] = library stock concentration: 2 mM
smiles,measurement,setting,value
Cc1[nH]nc2ccc(-c3cncc(OC[C@@H](N)Cc4ccccc4)c3)cc12,scaled lipid accumulation score,[1],0.795
Cc1n[nH]c2ccc(-c3cncc(OC[C@@H](N)Cc4ccccc4)c3)cc12,scaled lipid accumulation score,[2],1.24 (active)
O=c1cnn([C@@H]2O[C@H](CO)[C@@H](O)[C@H]2O)c(=O)[nH]1,scaled lipid accumulation score,[1],≤ 0
CNCCC(Oc1ccc(C(F)(F)F)cc1)c1ccccc1.Cl (centres undefined) [Fluoxetine],scaled lipid accumulation score,library stock concentration: 5.8 mM,0.96 (active)
CNCCC(Oc1ccc(C(F)(F)F)cc1)c1ccccc1.Cl (centres undefined) [Fluoxetine hydrochloride],scaled lipid accumulation score,[1],1.57 (active)
CNCCC(Oc1ccc(C(F)(F)F)cc1)c1ccccc1.Cl (centres undefined) [Fluoxetine HCl],scaled lipid accumulation score,[2],0.709 (active)
same,scaled lipid accumulation score,[1],1.02 (active)
CNCCC(Oc1ccc(C(F)(F)F)cc1)c1ccccc1.Cl (centres undefined),scaled lipid accumulation score,[1],0.914 (active)
CCCCCCCCCCCCCCCC(=O)N[C@H](C)CO [R-Palmitoyl-(1-methyl) Ethanolamide],scaled lipid accumulation score,[3],0.031
CCCCC[C@H](O)/C=C/[C@H]1[C@@H](O)CC(=O)[C@@H]1CCCCCCC(=O)O [11.beta.-Prostaglandin E1],scaled lipid accumulation score,[3],≤ 0
COc1ccnc2[nH]cc(C(=O)C(=O)N3CCN(C(=O)c4ccccc4)C[C@H]3C)c12,scaled lipid accumulation score,[2],≤ 0
same,scaled lipid accumulation score,[1],0.019
O=C(O)c1ccc(N2C(=O)C(=Cc3ccc(-c4ccc([N+](=O)[O-])cc4)o3)C=C2c2ccccc2)cc1,scaled lipid accumulation score,[2],0.129
same,scaled lipid accumulation score,[1],0.284
Cc1nc(N)ncc1-c1nc(N2CCOCC2)c2sc(C(C)(C)O)cc2n1,scaled lipid accumulation score,[4],0.092
same,scaled lipid accumulation score,[5],≤ -0.005
same,scaled lipid accumulation score,[1],≤ -0.005
O=C(CCCCc1ccccc1)C(F)(F)C(F)(F)F,scaled lipid accumulation score,[3],≤ 0
CC1CC(OC(=O)C(O)c2ccccc2)CC(C)(C)C1 (centres undefined) [Cyclandelate],scaled lipid accumulation score,[2],≤ 0
same,scaled lipid accumulation score,[1],0.196
CC1CC(OC(=O)C(O)c2ccccc2)CC(C)(C)C1 (centres undefined),scaled lipid accumulation score,[1],0.065
COc1cc2c(cc1OC)-c1[nH]nc(Nc3cccc(F)c3)c1C2 [PDGF Receptor Tyrosine Kinase Inhibitor IV],scaled lipid accumulation score,[2],0.044
COc1cc2c(cc1OC)-c1[nH]nc(Nc3cccc(F)c3)c1C2,scaled lipid accumulation score,library stock concentration: 80 uM,≤ -0.001
same,scaled lipid accumulation score,[4],≤ -0.001
same,scaled lipid accumulation score,[3],≤ 0
same,scaled lipid accumulation score,[5],0.073
same,scaled lipid accumulation score,[1],0.232
O[C@H]1[C@H](O)[C@@H](O)[C@@H]2O[C@@H]2[C@@H]1O (racemic) [Conduritol b epoxide],scaled lipid accumulation score,library stock concentration: 12.3 mM,≤ 0
Cc1cc(O)c(C=O)c2c1C(=O)Oc1c(C)c(O)c3c(c1O2)C(O)OC3=O (centres undefined) [Norstictic acid],scaled lipid accumulation score,[1],≤ 0
